Assay outcomes (PubChem BioAssay)
TGFb inhibitor – TGF-b pathway inhibition | HepG2 CAGA-GFP TGF-b/SMAD3 reporter, GFP fluorescence, 18 h; TGF-beta stimulated, 500 pg/mL final | Potency, µM (series often up to 46.1 µM), usual class: inhibitors | 410,000 tested, 1.2% active; note: nearly all actives have a fitted effect of over 65% in size
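Cell-based qHTS in HEPG2 carrying a CAGA-GFP Smad reporter; compounds added before 500 pg/mL final TGF-beta, 18 h incubation at 37 degrees C, GFP fluorescence quantified per cell by imaging cytometry.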
ATXN2 expr inh – reduces ATXN2 reporter expression in HEK-293 cells | 360,000 tested, 0.72% active | Potency, µM (doses to about 57 µM), actives largely listed as inhibitors | HEK-293 ATXN2-luciferase reporter, luminescence, 24 h; note: nearly all actives have a fitted effect of over 55% in size
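ATXN2-luciferase reporter cells (luciferase flanked by upstream and downstream ATXN2 gene portions) were treated 24 h at 37 °C with compounds at up to 57 uM. SteadyGlo luminescence gave expression; GF-AFC fluorescence gave viability.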
HepG2 tox – HepG2 cytotoxicity, counter-screen for TGF-b inhibitors; HepG2 CAGA-GFP viability, ATP luminescence, 18 h; Potency, µM (doses to about 46.1 µM), actives largely listed as cytotoxic; 410,000 tested, 0.76% active; AID 588856
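CellTiter-Glo luminescence gave cytotoxicity after 18 hours at 37 degrees C. The cells were HepG2 CAGA-GFP in 1% FBS DMEM, stimulated with 500 pg/mL TGF-beta after compound addition. %Activity was normalised to no-cell wells (complete cell-killing) and DMSO (no toxicity), and curves were fitted and classified.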
HT1080 IDH1KD tx – HT-1080 IDH1 knockdown cell toxicity (counter line). 360,000 tested, 2% active. HT-1080 IDH1 knockdown viability, ATP luminescence, 48 h. AID 686971. Potency, µM (top dose mostly 46.1 µM), most hits filed as cytotoxic
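In this qHTS, HT-1080 cells depleted of IDH1 are exposed for 48 h at 37 °C to compound titrations. Toxicity is scored from CellTiter-Glo luminescence, with DMSO as full viability and medium alone as none.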
HT1080NT lethal – kills 2HG-producing HT-1080-NT fibrosarcoma cells | HT-1080-NT fibrosarcoma viability, CellTiter-Glo ATP luminescence, 48 h | Potency, µM (titrated, usually from 46.1 µM), actives largely listed as cytotoxic | 360,000 tested, 1.6% active | AID 686970;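 note: NT is the 2HG producing partner of a matched IDH1 knockdown line; nearly all actives have a fitted effect of over 55% in size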
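Read-out is CellTiter-Glo luminescence after 10 minutes at room temperature, following 48 hours' compound treatment of HT-1080-NT cells (750 cells/well, RPMI, 5% FBS, 37 degrees C).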
S2 tox – cell viability loss in ATXN counter-screen | S2 cells (HEK-293 line with an ATXN2-luciferase reporter) viability, CellTiter-Fluor protease fluorescence, 24 h | 400,000 tested, 0.49% active | Potency, µM (titrated, usually from 56.7 µM), usual class: cytotoxic | AID 651635; note: nearly all actives have a fitted effect of over 40% in size
Of the large screens only hits and unclear results are named; the others gave an inactive call. Sampled rows, rich in hits. Any-hit rate of the full collection: about 3.8%. Calls come from the whole dose curve; as a rule, active = well fitted curve in the direction sought with a large enough effect; inconclusive = small, poorly fitted or top-dose-only effect, or another doubt; inactive = no such curve, though single readings can be large; an effect the other way counts as inactive or inconclusive.

COc1ccc(-c2nc3sc(CCNC(=O)c4cc(Cl)ccc4OC)c(C)n3n2)cc1	ATXN2 expr inh inconclusive, S2 tox 25µM (no result: HT1080 IDH1KD tx, HT1080NT lethal)
O=C(N/C=N/OCc1ccc(Cl)cc1Cl)NOCc1c(Cl)cccc1Cl	ATXN2 expr inh inconclusive, HepG2 tox 17.8µM, HT1080 IDH1KD tx 16.4µM, HT1080NT lethal 16.4µM
Cc1[nH]n(-c2ccc(Br)cc2)c(=O)c1/C=N/NC(=O)c1ccccc1	TGFb inhibitor 3.55µM, HT1080 IDH1KD tx inconclusive, HT1080NT lethal inconclusive (no result: ATXN2 expr inh)
NC(N)=Nc1ccc(/C=C2\C=Cc3ccccc32)cc1	TGFb inhibitor 16µM (no result: ATXN2 expr inh, HT1080 IDH1KD tx, HT1080NT lethal, S2 tox)
O=C(Nc1nnc(-c2ccco2)s1)c1ccccc1	HT1080 IDH1KD tx inconclusive
O=C(Cn1nc(C(F)(F)F)c2c1CCC2)Nc1ccc(Cl)cc1	TGFb inhibitor inconclusive, ATXN2 expr inh inconclusive, S2 tox inconclusive (no result: HT1080 IDH1KD tx, HT1080NT lethal)
CC(=O)/C=N/Nc1ccccc1	TGFb inhibitor 22µM, HT1080NT lethal inconclusive
CCN(CC)c1nn2c(=O)c(C(=O)NCc3ccc(OC)cc3OC)cnc2s1	TGFb inhibitor inconclusive (no result: ATXN2 expr inh, HT1080 IDH1KD tx, HT1080NT lethal, S2 tox)
COc1ccc(Nc2c3c(nc4nncn24)CCC3)cc1Cl	none (no result: ATXN2 expr inh, HT1080 IDH1KD tx, HT1080NT lethal, S2 tox)
COc1ccc(-c2[nH][nH]c(=O)c2NC(=O)c2ccccn2)cc1	none
Cc1onc(-c2c(Cl)cccc2Cl)c1-c1nnc(-c2ccc(Cl)cc2)o1	S2 tox inconclusive
Cc1cc(N/N=C/c2ccc(F)cc2)nc(-n2nc(C)cc2C)n1	TGFb inhibitor inconclusive, HT1080 IDH1KD tx 1.8µM, HT1080NT lethal inconclusive
C1=Cc2ccccc2/C1=C/c1ccc2c(c1)OCO2	none (no result: ATXN2 expr inh, HT1080 IDH1KD tx, HT1080NT lethal, S2 tox)
CC(=NNc1ccccc1)C(C)=NNc1ccccc1	none
COc1ccc(/C=N/Nc2cc(C)nc(-n3nc(C)cc3C)n2)c(OC)c1	TGFb inhibitor inconclusive, ATXN2 expr inh 16µM, HT1080 IDH1KD tx 9.2µM, HT1080NT lethal inconclusive, S2 tox inconclusive
COc1ccc(-c2cc(C)no2)cc1S(=O)(=O)Nc1ccccc1	HT1080 IDH1KD tx 16µM, HT1080NT lethal inconclusive
CCn1cc([N+](=O)[O-])c(C(=O)N2N=C(c3ccc(Cl)c(Cl)c3)CC2c2ccccc2O)n1 (stereo not drawn)	TGFb inhibitor 11.2µM, ATXN2 expr inh inconclusive, HT1080 IDH1KD tx inconclusive, HT1080NT lethal 23.1µM (no result: S2 tox)
COc1cccc(Cn2nnc(C(=O)NCc3ccc(Cl)cc3Cl)c2N)c1	none (no result: HT1080 IDH1KD tx, HT1080NT lethal)
O=C(O)c1ccc2c3c(ncnc13)-c1ccccc1C2=O	TGFb inhibitor 0.794µM, ATXN2 expr inh inconclusive, HepG2 tox 1µM, HT1080 IDH1KD tx inconclusive, HT1080NT lethal inconclusive
CCOC(=O)C1=CCN(S(=O)(=O)c2cccc(Cl)c2)C1c1cccc(C)c1 (stereo not drawn)	S2 tox inconclusive
COC(=O)C(CC(=O)c1ccc(Br)cc1)n1ccnc1 (stereo not drawn)	TGFb inhibitor 4.47µM, HepG2 tox 7.94µM (no result: ATXN2 expr inh, HT1080 IDH1KD tx, HT1080NT lethal, S2 tox)
O=C(Cn1cc(S(=O)(=O)Cc2ccc(F)cc2)c2ccccc21)NCCc1ccccc1	none (no result: ATXN2 expr inh, HT1080 IDH1KD tx, HT1080NT lethal, S2 tox)
CCOc1ccccc1C(=O)Nc1cc2c(cc1N1CCCC1)n(CC)c(=O)n2CC	TGFb inhibitor inconclusive, S2 tox 14µM (no result: ATXN2 expr inh)
O=c1c2c(nc3c(-c4ccc(Cl)cc4)c[nH]n13)CCCC2	TGFb inhibitor inconclusive, ATXN2 expr inh 16µM, HT1080 IDH1KD tx 7.1µM, HT1080NT lethal inconclusive, S2 tox inconclusive
CCN(CC)CCCC(C)Nc1cc(/C=C/c2ccccc2Cl)nc2cc(Cl)ccc12 (stereo not drawn)	TGFb inhibitor 2.82µM, HepG2 tox 2.82µM (no result: ATXN2 expr inh, HT1080 IDH1KD tx, HT1080NT lethal, S2 tox)
CSc1ccc(CCNC(=O)Cn2nc(C)n3c(cc4sccc43)c2=O)cc1	TGFb inhibitor inconclusive (no result: ATXN2 expr inh, HT1080 IDH1KD tx, HT1080NT lethal, S2 tox)
COc1ccc(NC(=O)Cn2cnc3ccc(S(=O)(=O)N4CCC(C)CC4)cc3c2=O)cc1Cl	none (no result: HT1080 IDH1KD tx, HT1080NT lethal)
